Data taken from article PMC5540273 (PLoS ONE, 2017).
Read-outs that look alike come from different tables or passages of the source.

Experiments:
Details in all cases: n = 1
STK16 = tested on: STK16
STK33 = tested on: STK33
STK35 = tested on: STK35
STK36 = tested on: STK36
STK39 = tested on: STK39
SYK = tested on: SYK
SgK110 = tested on: SgK110
TAK1 = tested on: T1, TAK1
T1 construct: gene MAP3K7

TAOK1 = tested on: TAOK1
TAOK2 = tested on: TAOK2
[1] = concentration: 1 μM, replicates: in singlicate
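Also: KINOMEscan kinase panel screen.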

SMILES	%Inh (STK16; [1]) [%]	%Inh (STK33; [1]) [%]	%Inh (STK35; [1]) [%]	%Inh (STK36; [1]) [%]	%Inh (STK39; [1]) [%]	%Inh (SYK; [1]) [%]	%Inh (SgK110; [1]) [%]	%Inh (TAK1; [1]) [%]	%Inh (TAOK1; [1]) [%]	%Inh (TAOK2; [1]) [%]	%Inh (STK16; 1 µM) [%]	%Inh (STK33; 1 µM) [%]	%Inh (STK35; 1 µM) [%]	%Inh (STK36; 1 µM) [%]	%Inh (STK39; 1 µM) [%]	%Inh (SYK; 1 µM) [%]	%Inh (SgK110; 1 µM) [%]	%Inh (TAK1; 1 µM) [%]	%Inh (TAOK1; 1 µM) [%]	%Inh (TAOK2; 1 µM) [%]
Cl.O=C(Nc1cccc(-c2nn3ncccc3c2-c2ccnc(Nc3cccnc3)n2)c1)c1c(F)cccc1F [GSK312879]	3	0	0	96.7	17	3	0	0	5	0										
Cl.Oc1ccc(-c2nc(-c3ccccc3)[nH]c2-c2ccncc2)cc1 [SB-428218]	16	0	0	0	0	24	0	0	0	0										
Cc1cccc(-c2nc(-c3ccc(S(C)(=O)=O)cc3)sc2-c2ccnc(NCCc3ccccc3)c2)c1	13	0	9	11	1	0	9	0	0	12										
Cl.c1ccc(-c2n[nH]cc2-c2ccnc(-c3ccc(CN4CCOCC4)cc3)c2)nc1 [GW776245]	17	0	0	9	0	16	0	0	0	5										
CN1C(=O)C(Nc2ccc(Cl)c(C(=O)O)c2)=C(c2ccc(Cl)cc2)C1=O [SB-404290]	0	0	4	0	0	28	0	0	11	5										
Cc1ccc(-c2cc(-c3c[nH]nc3-c3ccccn3)ccn2)cc1 [GW684088]	28	0	0	23	0	21	2	15	0	0										
CC1=C(C(=O)Nc2cc3cn[nH]c3cc2F)C(c2ccc(C(F)(F)F)cc2)CC(=O)N1 (stereo not drawn) [GSK429286]	14	0	0	0	20	4	0	0	0	0										
Cn1ccc2ncnc(Oc3ccc(Nc4nc5ccccc5[nH]4)cc3)c21	15	0	19	0	0	0	0	0	0	0										
Cc1c(O)cccc1Nc1ccnc2ccc(C(F)(F)F)cc12.Cl [GW466413]	0	0	0	0	3	0	0	0	0	0										
C[C@@H]1CCCCN1c1cc(-c2ccc3c(N)n[nH]c3c2)nc(N)n1 [GSK2258759]	19	0	0	0	0	10	0	0	0	0										
Cc1ccc(C(=O)Nc2ccc(Nc3ccnc4cc(-c5ccccn5)ccc34)cc2O)cc1.Cl [GW440146]	22	0	0	0	0	21	0	0	0	0										
O=C(Nc1n[nH]c2nc(-c3nccs3)c(Br)cc12)C1CCCC1 [SB-742609]	0	0	0	0	21	20	0	0	0	0										
CCn1c(-c2ccccn2)nc2cnccc21 [SB-736398]	0	0	1	0	31	0	15	0	0	33										
Cc1cccc(-c2nc(Nc3ccncc3)c3ccccc3n2)n1 [GW855857]	7	2	0	5	0	14	0	0	0	17										
CCn1c(-c2cccnc2O)nc2cnccc21 [SB-736715]	0	0	0	0	0	0	0	0	0	0										
O=C(Nc1ccccc1)Nc1cccc(Oc2ccc3nccn3n2)c1	0	1	11	0	0	12	40	0	0	0										
CS(=O)(=O)c1ccc(-c2nc3n(c2-c2ccncc2)CCC3)cc1 [SKF-105942]	96.8	0	0	0	0	11	0	0	0	0										
NC(=O)c1nnc2ccccc2c1N	2	11	10	0	27	1	0	19	20	28										

SMILES	%Inh (STK16; [1]) [%]	%Inh (STK33; [1]) [%]	%Inh (STK35; [1]) [%]	%Inh (STK36; [1]) [%]	%Inh (STK39; [1]) [%]	%Inh (SYK; [1]) [%]	%Inh (SgK110; [1]) [%]	%Inh (TAK1; [1]) [%]	%Inh (TAOK1; [1]) [%]	%Inh (TAOK2; [1]) [%]	%Inh (STK16; 1 µM) [%]	%Inh (STK33; 1 µM) [%]	%Inh (STK35; 1 µM) [%]	%Inh (STK36; 1 µM) [%]	%Inh (STK39; 1 µM) [%]	%Inh (SYK; 1 µM) [%]	%Inh (SgK110; 1 µM) [%]	%Inh (TAK1; 1 µM) [%]	%Inh (TAOK1; 1 µM) [%]	%Inh (TAOK2; 1 µM) [%]
Cc1cccc(-c2cc(Nc3ccncc3)c3ccccc3n2)n1 [GSK223675]	19	0	0	0	0	2	0	0	0	0										
Cl.NC(=O)c1cccc(Nc2nccc(Nc3ccc(Oc4cccc(Cl)c4)c(Cl)c3)n2)c1 [GW659008]	38	0	0	0	12	1	0	0	0	0										
Cc1ccc(NC(=O)Nc2cccc(C(F)(F)F)c2)cc1 [GSK955403]											30	0	0	10	3	19	0	13	0	0
O=C(Nc1ccc2c(c1)OCO2)NC1CCN(c2ccnc(Nc3ccc(F)cc3)n2)C1 (stereo not drawn) [GSK1379724]	30	0	0	0	10	16	14	0	0	0										
O=C1NC(=O)C(N2CCc3ccccc32)=C1c1ccccc1Cl [SB-373598]	58	9	1	22	7	48	0	7	15	100										
COc1cccc(NC(=O)NC2CCN(c3ccnc(Nc4ccc(F)cc4)n3)C2)c1 (stereo not drawn) [GSK1379721]	16	0	0	0	9	0	0	0	0	0										
Cc1ccccc1-n1cnc2c(N)ncnc21 [SKF-97510]	21	0	0	27	0	100	0	0	0	0										
O=S(=O)(c1ccc(-c2ccnc3[nH]ccc23)cc1)N1CCCC1 [GSK846226]	67	0	0	0	0	13	0	1	0	0										
CCCc1ccc(S(=O)(=O)NC2CCN(c3ccnc(Nc4ccc(F)cc4)n3)C2)cc1 (stereo not drawn) [GSK1379715]	6	0	0	0	13	0	34	0	0	0										
Cc1cc(-c2ccc3c(c2)CC[C@@H](N[C@@H](C)c2ccccc2)C3)cnc1N.Cl [GW412617]	22	7	10	0	1	35	0	42	14	0										
COc1cccc(-c2cc(-c3c[nH]nc3-c3ccccn3)ccn2)c1 [GW680338]	8	0	0	25	13	17	17	0	0	0										
COc1ccccc1-c1ccc2c(NC(=O)C3CC3)n[nH]c2n1 [SB-711239]	28	20	0	6	18	20	14	0	0	0										
O=c1cc(N2CCOCC2)nc2n(Cc3cccc(Cl)c3Cl)ccn12 [GSK2286295]	5	0	0	43	0	32	0	5	0	0										
Cc1c(Cn2ccn3c(=O)cc(N4CCOCC4)nc23)cccc1C(F)(F)F [GSK2289044]	13	0	0	19	13	15	0	0	0	0										
CC(=O)Nc1nc2cnc(Nc3cc(NC(=O)c4cccc(CCC#N)c4)ccc3C)nc2s1	17	0	0	16	0	15	13	42	0	0										
COc1ccc(CNC(=O)NC2CCN(c3ccnc(Nc4cc(OC)c(OC)c(OC)c4)n3)C2)cc1 (stereo not drawn) [GSK1379748]	54	0	0	0	1	21	0	0	0	0										
O=C(Nc1n[nH]c2nc(-c3nccs3)c(Br)cc12)C1CC1 [SB-742251]	61	0	0	1	21	0	4	0	0	0										
Cc1cccc(-c2nc(Nc3ccc4[nH]ncc4c3)c3ccccc3n2)n1 [GW857175]	17	0	0	15	14	5	0	0	33	9										
